Sampled rows, rich in hits. Any-hit rate of the full collection: about 3.4%.
GPR151 activ – human GPR151 activation | 650,000 tested, 1% active | AID 1508602 | PathHunter beta-arrestin GPR151 cells, luminescence | Q8TDV0 | activation, % at 11.2 µM; in the data active = activation above about 4.9%
MITF primary – blocks human microphthalmia-associated transcription factor; AlphaScreen MITF homodimerization, bead proximity signal; inhibition, % at 2.6 µM; 650,000 tested, 0.91% active; AID 1259374; in the data active = inhibition above about 50%
FBW7 activator – activators of human E3 ligase FBW7 | AlphaScreen FBW7–phospho-cyclin E peptide binding, activator screen | normalized activity (activation), % at 26.1 µM | 650,000 tested, 0.13% active; in the data active = normalized activity above about 1.9%;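 note: purified mutant Fbw7 with reduced substrate affinity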
Target sequence (Q969H0 whole entry, looked up): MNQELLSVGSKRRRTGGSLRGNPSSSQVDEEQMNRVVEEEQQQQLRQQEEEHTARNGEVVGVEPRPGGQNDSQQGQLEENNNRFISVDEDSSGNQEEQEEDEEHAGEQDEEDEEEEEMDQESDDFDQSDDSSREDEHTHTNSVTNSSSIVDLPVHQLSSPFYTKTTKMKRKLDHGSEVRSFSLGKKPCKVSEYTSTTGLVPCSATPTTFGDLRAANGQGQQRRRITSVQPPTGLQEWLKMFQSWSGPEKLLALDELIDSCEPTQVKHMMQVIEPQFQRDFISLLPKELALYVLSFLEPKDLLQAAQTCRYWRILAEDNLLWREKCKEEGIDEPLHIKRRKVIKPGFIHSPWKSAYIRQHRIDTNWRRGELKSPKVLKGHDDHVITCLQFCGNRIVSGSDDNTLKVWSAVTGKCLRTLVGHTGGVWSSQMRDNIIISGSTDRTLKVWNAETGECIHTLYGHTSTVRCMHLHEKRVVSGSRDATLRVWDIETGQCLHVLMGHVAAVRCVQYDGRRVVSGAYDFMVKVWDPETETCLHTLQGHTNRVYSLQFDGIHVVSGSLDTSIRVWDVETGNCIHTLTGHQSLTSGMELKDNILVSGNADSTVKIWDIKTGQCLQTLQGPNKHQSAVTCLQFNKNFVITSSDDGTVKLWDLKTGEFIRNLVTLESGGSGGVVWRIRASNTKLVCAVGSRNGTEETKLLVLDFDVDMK
TEAD-YAP inh – TEAD-YAP interaction inhibition. HEK-TIYL cells, TEAD-Gal4/YAP UAS-luciferase luminescence. inhibition, % at 9.12 µM. 640,000 tested, 1.4% active; in the data active = inhibition above about 32%
Hits are given with their value; 0 = inactive.

SMILES | GPR151 activ | MITF primary | FBW7 activator | TEAD-YAP inh
O=C(N/N=C/c1ccc(O)cc1O)c1ccc(Br)cc1 | 0 | 0 | 0 | 42
COc1ccccc1C(=O)NCCn1cc(SCC(=O)Nc2ccc(Br)cc2)c2ccccc21 | 0 | 0 | 2.0 | 0
NC(=O)c1cn(-c2ccccc2)nc1-c1ccc(Cl)cc1 | 0 | 0 | 0 | 0
COc1cccc(-n2c(SCC(=O)Nc3nccs3)nnc2-c2cccnc2)c1 | 0 | 0 | 0 | 0
CC(C)CCOc1cccc(C(=O)Nc2ccc3c(c2)Cc2ccccc2-3)c1 | 0 | 0 | 0 | 0
CC(=O)c1sc(NC(=O)c2ccc(S(=O)(=O)N(C)C3CCCCC3)cc2)nc1C | 0 | 0 | 0 | 0
COc1ccc(NC(=O)C(=O)N/N=C/c2ccc(O)c(OC)c2)cc1 | 0 | 0 | 25 | 0
OCCN1CCN(C2CCN(Cc3cc(Br)ccc3O)CC2)CC1 | 0 | 53.2 | 0 | 0
O=C(OCC(=O)N1CCN(C(=O)c2ccco2)CC1)c1cc(O)c(O)c(O)c1 | 0 | 81 | 0 | 0
COc1cc(/C=C2/C=C(c3ccc(C)cc3)OC2=O)ccc1C | 0 | 0 | 0 | 32
Cc1sc2ncnc(Nc3ccc(Cl)cc3)c2c1C | 0 | 0 | 0 | 0
Cc1cc(Nc2ccccc2F)nc2cccc(O)c12 | 0 | 0 | 0 | 43
O=C1OC(c2ccccc2Br)=N/C1=C\c1ccc(Br)cc1 | 0 | 0 | 0 | 0
C/C(=N/NC(=O)c1ccc(O)cc1)c1cccs1 | 0 | 0 | 0 | 0
COc1cccc(C(=O)Nc2ccc(OC(C)C)cc2)c1 | 0 | 0 | 0 | 75
COCCNc1nc(-c2ccccc2F)nc2ccccc12 | 0 | 0 | 0 | 0
Oc1c(C(Nc2ccccn2)c2ccco2)ccc2cccnc12 (stereo not drawn) | 0 | 0 | 0 | 63
O=C(Cc1ccc2c(c1)OCO2)Nc1cc(Nc2ccccc2-c2ncn[nH]2)c(F)cn1 | 0 | 0 | 0 | 54
Nc1ccc(C(=O)Nc2ccc(N)cc2N)cc1 | 0 | 0 | 0 | 0
CC1=C(C(=O)OCCc2ccccc2)C(c2ccc(Cl)cc2Cl)C2=C(CC(C)(C)CC2=O)N1 (stereo not drawn) | 0 | 0 | 2.1 | 0
Cc1nc2ccc(NC(=O)c3ccc(S(=O)(=O)N(C)C)cc3)cc2c(=O)n1-c1ccc(Cl)cc1 | 0 | 0 | 0 | 38
Cc1ccc(OCCNC(=O)C(=O)NCCC(C)C)cc1 | 0 | 0 | 0 | 0
Cc1cc(C)nc(SCC(=O)NNC(=O)c2ccccc2)n1 | 0 | 0 | 0 | 0
CCC(=Nc1ccccc1OC)C1=C(O)CC(C)(C)CC1=O | 0 | 0 | 0 | 0
N#Cc1c(NC(=O)CSc2ncn[nH]2)sc2c1CCCC2 | 0 | 0 | 0 | 49
SMILES | GPR151 activ | MITF primary | FBW7 activator | TEAD-YAP inh
CC(C)n1cnc2c(NCc3nc4ccccc4[nH]3)nc(Nc3cccc(N(C)C)c3)nc21 | 0 | 0 | 0 | 42.5
CC1=CC(C)(C)NC(=S)N1c1ccc(Cl)cc1 | 0 | 0 | 0 | 0
COc1ccc(-c2ccc(/C=C3\C(=O)N(C)C(=O)C(C#N)=C3C)o2)cc1[N+](=O)[O-] | 0 | 0 | 0 | 0
Cc1ccc(C(=O)NC(=S)Nc2ccc(NC(=O)c3ccco3)cc2)cc1C | 0 | 0 | 0 | 0
CS(=O)(=O)Nc1cccc(-c2cnc3c(Nc4ccc5[nH]ccc5c4)nccn23)c1 | 0 | 0 | 0 | 90.0
CC(=O)CC(=O)NC(C)c1ccccc1 (stereo not drawn) | 0 | 0 | 0 | 0
CCOC(=O)c1sc(NC(=O)c2cccc3ccccc23)nc1C | 0 | 0 | 0 | 42
c1cnc(Nc2nc(NCc3nc4ccccc4[nH]3)c3ncn(-c4ccsc4)c3n2)nc1 | 0 | 0 | 50 | 69
Cc1csc(-c2cnn3c(N4CCN(C)CC4)ccnc23)c1 | 0 | 0 | 0 | 32.5
CCOC(=O)C1CCN(C(=O)c2ccc(CNS(=O)(=O)c3ccc(Cl)cc3)cc2)CC1 | 0 | 0 | 0 | 0
O=C1Nc2ccccc2N(O)N1c1nccs1 | 0 | 0 | 0 | 0
Cn1c(=O)c2c(ncn2CC(=O)N/N=C/c2ccccc2F)n(C)c1=O | 0 | 0 | 0 | 0
N#Cc1c(NCCN)nc(-c2ccco2)c2c1CCCC2 | 0 | 0 | 0 | 34
Cc1cc2cc3c(N)c(C(=O)Nc4nc(C)c(C)s4)sc3nc2cc1C | 0 | 0 | 46 | 0
CN1CCN(c2ncn(-c3ccc(Nc4nccc(-c5cc(F)cc(N6CCC(O)CC6)c5)n4)cc3)n2)CC1 | 0 | 0 | 0 | 67
COc1ccc(CNC(=O)c2cnn3c2NC(c2ccc(OC)cc2)CC3C(F)(F)F)cc1 (stereo not drawn) | 0 | 0 | 0 | 0
O=C(Nc1cccnc1)c1cc2n(n1)C(C(F)(F)F)CC(c1ccc(Br)cc1)N2 (stereo not drawn) | 0 | 0 | 0 | 0
CN(CCc1ccccn1)Cc1ccccc1C(F)(F)F | 0 | 0 | 0 | 0
Cc1ccc(C(C[N+](=O)[O-])c2c[nH]c3ccccc23)o1 (stereo not drawn) | 0 | 0 | 0 | 54
CCOC(=O)C1CCN(c2nc(-c3ccc(Br)cc3)nc3ccccc23)CC1 | 0 | 0 | 0 | 0
COc1ccc(NC(=O)c2cc(-c3ccccc3)nc3ccccc23)c(OC)c1 | 0 | 0 | 0 | 0
Oc1ccc(C=Nc2ccccc2)c(O)c1O | 0 | 84.9 | 0 | 0
O=C1/C(=C/c2cccnc2)CCC/C1=C\c1cccnc1 | 0 | 0 | 0 | 87
O=C(/C=C/Nc1ccc(Br)cc1)c1cccs1 | 0 | 0 | 0 | 41
Cc1ccc2c(c1)Cc1nc3ccccc3nc1-2 | 0 | 0 | 0 | 64.5
SMILES | GPR151 activ | MITF primary | FBW7 activator | TEAD-YAP inh
CC1=C(c2ccc(C)cc2)S(=O)(=O)N=C1Nc1ccc(C)cc1 | 0 | 0 | 0 | 0
O=C(c1ccc(N2CCCCCC2)c([N+](=O)[O-])c1)N1CCOCC1 | 0 | 0 | 0 | 0
CCSc1nc2ccccc2n1CC(=O)Nc1ccccc1CC | 0 | 0 | 0 | 0
c1ccc(-c2ccc3cnc(Nc4ccc(-n5cnc(N6CCOCC6)n5)cc4)nc3c2)cc1 | 0 | 0 | 0 | 0
CC(=O)c1c(C)[nH]c(C(=O)N2CCN(c3cccc(Cl)c3)CC2)c1C | 0 | 0 | 0 | 52
O=C(c1ccc(-n2cccc2)cc1)N1CCN(c2ccccc2F)CC1 | 0 | 0 | 0 | 0
COc1cccc(Nc2cc(C)nc3ccc(OC)cc23)c1 | 0 | 0 | 0 | 0
Oc1ccc(C2=Nn3c(nnc3-c3ccccc3Cl)SC2)cc1O | 0 | 0 | 0 | 63
CCCN(C1CCN(C)CC1)S(=O)(=O)c1ccc(Cl)cc1 | 0 | 0 | 0 | 0
O=C(Cn1cnc2ccccc2c1=O)NCCC(=O)N1CCOCC1 | 0 | 0 | 0 | 0
O=C(Nc1ccc(Oc2ccccc2)cc1)c1cccc(S(=O)(=O)N2CCOCC2)c1 | 0 | 0 | 0 | 34
CCOC(=O)C1CCN(C/C=C/c2ccccc2OC)CC1 | 0 | 0 | 0 | 0
Clc1ccc(C2C=C(c3cccs3)Nc3nnnn32)c(Cl)c1 (stereo not drawn) | 0 | 0 | 0 | 0
CCCCOC(=O)C1=C(C)N(C)C(=O)NC1c1ccccc1[N+](=O)[O-] (stereo not drawn) | 0 | 0 | 0 | 0
Cc1ccc2nc(-c3cccc(Cl)c3)cn2c1 | 0 | 0 | 0 | 77
CC(=O)N1CCC(N(C2CC2)S(=O)(=O)c2ccccc2)CC1 | 0 | 0 | 0 | 0
c1cnc(Nc2nc3ncnc(Nc4ccc(N5CCOCC5)cc4)c3[nH]2)nc1 | 0 | 0 | 0 | 53
